# Screens (PubChem)
# The list is not random: actives were taken first. Their share in the collection is about 7.5%.
# NPC1 promoter act: qHTS Assay for NPC1 Promoter Activators; Huh7 NPC1 promoter luciferase reporter, 24 h; actives 2.4% (n = 320,000); Potency, µM (series often up to 9.22 µM), hits mostly activators; also: nearly all actives have a fitted effect of over 60% in size
#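 Quantitative HTS used a cell-based reporter: Huh7 cells stably bearing the NPC1 promoter upstream of luciferase were treated with compounds for 24 h, and promoter activation was read as luminescence.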
# Rab9 prom act: qHTS Assay for Rab9 Promoter Activators | Huh7 Rab9 promoter-luciferase reporter, luminescence, 24 h | Potency, µM (titrated, usually from 9.22 µM), most hits filed as activators | actives 2.8% (n = 320,000) | AID 485297, 2010; also: nearly all actives have a fitted effect of over 60% in size
#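 Luminescence from Amplite-detected luciferase (10 minutes, ambient) reports Rab9 promoter activation. Before that, stable Rab9-luciferase Huh7 cells (1500/well, reduced-serum OP-MEM I plus 10% FBS) were exposed to compound for 24 hours at 37C.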
# ELG1 genotox: qHTS screen for small molecules that induce genotoxicity in human embryonic kidney (HEK293T) cells expressing luciferase-tagged ELG1 | Potency, µM (highest dose often 46 µM), hits mostly activators | actives 1.3% (n = 330,000) | HEK293T ELG1-luciferase reporter, luminescence, 16 h; also: nearly all actives have a fitted effect of over 60% in size
#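 Screening used a luciferase reporter fused to human ELG1 in HEK293T cells. Luminescence was read on a CCD plate imager after 16 hr exposure and 30 min ONE-Glo incubation.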
# KinaseGlo FLuc: Counterscreen for Luciferase (Kinase-Glo TM) Inhibition; Luciferin 4-monooxygenase (Photuris pensylvanica), Q27757; Kinase-Glo luciferase, ATP luminescence, 8 min; Potency, µM (titrated, usually from 38.3 µM), hits mostly inhibitors; actives 0.28% (n = 200,000); also: nearly all actives have a fitted effect of over 60% in size
#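 Compound is pinned into ATP-containing buffer (10 uM ATP, imidazole pH 7.2, 7 mM MgCl2). Kinase-Glo luciferase reagent is then added. Light output is recorded following an 8-min room-temperature incubation.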
# SMN2 splice enh: qHTS Assay for Enhancers of SMN2 Splice Variant Expression. HEK293 SMN2-luciferase splicing reporter, luminescence, 30-36 h. actives 2.8% (n = 210,000). Potency, µM (top dose mostly 46.1 µM), usual class: activators; also: nearly all actives have a fitted effect of over 55% in size
#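 qHTS luciferase splicing reporter: luminescence rises when SMN2 exon 7 is included in transfected HEK293 cells. Compound exposure lasted 30-36 h at 37C, with 4.5 mM final sodium butyrate as control, followed by a ONE-Glo read.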
# FLuc counter: qHTS profiling assay for firefly luciferase inhibitor/activator using purifed enzyme and Km concentrations of substrates (counterscreen for miR-21 project) | Luciferin 4-monooxygenase (Photinus pyralis), P08659 | purified FLuc, Km substrates, luminescence inhibition | Potency, µM (top dose mostly 57.5 µM), most hits filed as inhibitors | actives 6.9% (n = 360,000); also: nearly all actives have a fitted effect of over 55% in size
# Target sequence (P08659 whole entry, looked up): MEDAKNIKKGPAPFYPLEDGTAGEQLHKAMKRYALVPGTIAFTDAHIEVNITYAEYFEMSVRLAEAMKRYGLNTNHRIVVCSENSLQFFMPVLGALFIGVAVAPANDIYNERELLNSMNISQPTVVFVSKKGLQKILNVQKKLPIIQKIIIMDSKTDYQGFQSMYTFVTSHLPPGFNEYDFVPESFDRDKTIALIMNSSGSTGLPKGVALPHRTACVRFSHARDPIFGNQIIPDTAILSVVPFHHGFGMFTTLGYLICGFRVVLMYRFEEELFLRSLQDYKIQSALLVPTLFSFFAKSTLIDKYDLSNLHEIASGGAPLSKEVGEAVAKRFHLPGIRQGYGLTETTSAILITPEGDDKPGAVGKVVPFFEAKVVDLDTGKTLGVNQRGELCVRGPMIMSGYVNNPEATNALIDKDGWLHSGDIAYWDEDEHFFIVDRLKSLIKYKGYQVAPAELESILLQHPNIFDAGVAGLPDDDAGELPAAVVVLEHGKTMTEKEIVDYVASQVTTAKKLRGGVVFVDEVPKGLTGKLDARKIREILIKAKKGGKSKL
#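 Biochemical qHTS of compounds, final roughly 60 µM downward over six points, against 10 nM purified firefly luciferase using Km concentrations of substrates (10 uM D-luciferin, 10 uM ATP) in Tris acetate pH 7.5 buffer; luminescence output.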
# Numbers stand for hits; i = inactive; ? = inconclusive; nt = no result shown; [ ] = dose if it differs, or a comment. Calls follow the shape of the dose curve; as a rule, active = well fitted curve in the direction sought with a large enough effect; inconclusive = small, poorly fitted or top-dose-only effect, or another doubt; inactive = no such curve, though single readings can be large; an effect the other way counts as inactive or inconclusive.
SMILES,NPC1 promoter act,Rab9 prom act,ELG1 genotox,KinaseGlo FLuc,SMN2 splice enh,FLuc counter
CCOC(=O)N1N=C(c2ccc(C)cc2)CC1(O)C(F)(F)F (stereo unspecified),0.891µM,0.708µM,?,i,i,5.36µM
O=C(CSc1ccccn1)c1ccc2c(c1)OCO2,3.5µM,2.5µM,4.6µM,?,11µM,11µM
O=C(OCCOc1ccccc1)c1cccc(S(=O)(=O)N2CCOCC2)c1,i,i,i,nt,nt,i
COC(=O)CSc1nc2cc3c(cc2cc1C#N)OCO3,0.891µM,0.794µM,?,i,10µM,i
CCOC(=O)c1sc2nc3n(c(=O)c2c1C)CCC3,i,i,i,i,i,?
Cc1ccccc1/C=N/Nc1ncnc2nc[nH]c12,?,?,?,nt,nt,15µM
Cc1ccc(/C=C/C(=O)Nc2ccncc2)o1,i,i,i,i,i,17µM
CC1COC2=C1C(=O)C(=O)c1c2ccc2c1CCCC2(C)C (stereo unspecified),nt,nt,nt,i,i,nt
CCOc1ccc(Br)cc1S(=O)(=O)Nc1cccc(S(=O)(=O)Nc2ccccc2C(=O)O)c1,nt,nt,i,nt,nt,nt
O=C(Oc1ccccc1)N1CCCC1,i,i,i,nt,nt,i
C(=N\Nc1ncnc2nc[nH]c12)/c1cccs1,?,?,16µM,i,35µM,13µM
O=C(NCCc1ccc(Cl)cc1)c1ccc(Br)s1,4µM,4.5µM,?,nt,nt,?
Cc1ccccc1-n1c(SCC(=O)Nc2c(C)cccc2C)nc(O)cc1=O,i,i,i,nt,nt,i
Fc1ccc(NC(=S)NNc2ncc(C(F)(F)F)cc2Cl)c(F)c1,i,i,i,i,i,i
CCCCc1ccc(/C=C2\C(=O)c3ccccc3C(O)=C2C(=O)OCC)cc1,i,i,i,i,i,11µM
O=C(Nc1ccccc1C(=O)N/N=C/c1ccncc1)c1ccccc1,?,?,i,1.78µM,nt,1.9µM
O=C(COC(=O)c1ccc(S(=O)(=O)C(F)F)cc1)Nc1ccccc1C(=O)NC1CC1,i,i,i,nt,nt,i
CC1(OC(=O)c2ccco2)C(=O)C2=COC(C3CC3)=CC2=C(Br)C1=O (stereo unspecified),nt,nt,nt,i,i,nt
CCc1cccc(NC(=O)CCS(=O)(=O)c2cc3c4c(c2)CCN4C(=O)CC3)c1,nt,nt,nt,nt,nt,i
Cc1cc(N=NC(=O)c2ccccc2O)c2ccccc2c1O,?,3.16µM,i,i,i,10.7µM
Cc1cc(C(=O)OCC(=O)N2CCC(c3ccccc3)=N2)ccc1[N+](=O)[O-],i,i,i,nt,nt,i
Cc1ccccc1-n1ncc(C(C)NS(=O)(=O)c2ccccc2Cl)c1C (stereo unspecified),i,i,i,nt,nt,i
CC(=O)Oc1ccc(C(=O)Nc2cccc(NC(=O)c3ccco3)c2)cc1,i,i,i,nt,nt,15.1µM
COC(=O)CCC(NC(=O)c1cc(-c2ccc3c(c2)OCCO3)oc1C)C(=O)OC (stereo unspecified),i,i,i,i,i,16.9µM
CCCN1C(=O)c2ccc(C(=O)Nc3ccccc3C(=O)O)cc2C1=O,?,i,i,nt,nt,3.79µM
SMILES,NPC1 promoter act,Rab9 prom act,ELG1 genotox,KinaseGlo FLuc,SMN2 splice enh,FLuc counter
Cc1ccccc1CN1CCc2cc([N+](=O)[O-])ccc21,i,i,i,nt,nt,i
COc1ccc(S(=O)(=O)Nc2cccc(S(=O)(=O)N3CCCC3)c2)cc1OC,i,i,i,nt,nt,i
O=[N+]([O-])c1cccc(-c2ccc(C(=S)N3CCOCC3)o2)c1,2.8µM,1.1µM,?,i,11µM,3µM
COc1ccc(F)cc1S(=O)(=O)Nc1cccc(-c2ccc(N3CCCCCC3)nn2)c1,nt,nt,nt,nt,nt,9.5µM
O=C(c1ccc(C(=O)N2CCCc3ccccc32)s1)N1CCCc2ccccc21,i,i,i,i,i,i
O=C(CC(Nc1ccc(F)cc1)C(=O)O)c1ccccc1 (stereo unspecified),1.12µM,1.26µM,1.03µM,i,12.6µM,1.07µM
CC(C)OC(=O)c1cccc(C(=O)Oc2ccc(Br)cc2)n1,i,i,i,i,i,9.5µM
NC(=O)c1c(NC(=O)c2cccc(N3C(=O)CCC3=O)c2)sc2c1CCCCC2,i,?,i,nt,nt,0.953µM
CN1CCN(c2cc(-c3ccc(N(C)C)cc3)ncn2)CC1,nt,nt,nt,i,i,nt
CSc1ncc(C(=O)Nc2ccccc2C(F)(F)F)c(-c2ccccc2)n1,nt,nt,nt,nt,nt,i
Cc1ccc2nc(SCC(=O)c3ccc4c(c3)OCO4)[nH]c2c1,i,i,i,i,i,?
Clc1nc(-c2ccccn2)nc2scc(-c3ccccc3)c12,?,4.5µM,?,i,5.6µM,0.38µM
Cc1csc(NC(=O)/C=C/c2ccc(C)o2)n1,i,i,i,i,20µM,10.7µM
COc1ccccc1-c1cc2nc(C)c(CCC(=O)NCCc3ccc(SC)cc3)c(C)n2n1,nt,nt,nt,nt,i,i
O=C(O)Cc1cn(-c2ccccc2)nc1-c1ccccc1,i,i,i,i,i,i
O=C(N/N=C/c1ccc2c(c1)OCO2)C1COc2ccccc2O1 (stereo unspecified),i,i,i,i,i,17µM
COc1cccc(CNc2ncc(Br)cc2Br)c1O,?,?,i,i,i,27µM
COC(=O)C1CN(C(=O)COc2cccc(C)c2C)c2ccccc2O1 (stereo unspecified),i,i,i,nt,nt,?
N#Cc1c(-n2ncnc2-c2ccccc2C(F)(F)F)sc2c1CCCCC2,nt,nt,nt,nt,i,0.24µM
CC(=O)Nc1ccc(N/C=C/C(=O)c2ccccc2)cc1,1.6µM,2.8µM,?,nt,nt,4.8µM
Cc1ccc(-c2cn3cccc(C)c3n2)cc1NS(=O)(=O)c1ccccc1,nt,nt,nt,nt,i,17µM
COc1cc(OC)cc(-c2sc3ccc(OC)cc3c2C#CC2(N)CCCCC2)c1,nt,nt,i,nt,nt,nt
O=C1CC(c2ccccc2)CC(O)=C1C=Nc1ccc(Cl)cc1 (stereo unspecified),i,i,i,i,i[1.84 µM],i
COc1ccc(C(=O)N/C(=C/c2cccnc2)C(=O)N2CCN(C)CC2)cc1OC,i,i,i,nt,nt,i
CCN(CC(=O)Nc1ccccc1C(F)(F)F)C(=O)CCS(=O)(=O)c1ccc(C)cc1,i,i,i,nt,nt,i
Clc1ccc2nc(CSc3nc4ccccc4o3)cn2c1,0.89µM,1µM,2.6µM,i,18µM,1.9µM
COc1cc(C)nc(Nc2nc(C)c(C(C)=O)s2)n1,i,i,i,nt,nt,i
Oc1nc(Nc2ccccc2)sc1/C=C1\C=Nc2ccccc21,4µM,2.8µM,?,nt,nt,19µM
CCNC(=S)NNC(=O)c1cc(CC(C)C)nc2ccccc12,i,i,i,i,i,?
